Data on 46 sequences can be found in the supplement of paper PMC11417369.

± gives the standard deviation of the averaged measurements. The full ranking holds about 25,000 sequences; the median of “ln(normalized median fluorescence intensity)” is about 7.9, and the highest 2% start at about 11. For the sample, the highest values were picked, then their nearest neighbours and some sequences at random.

In the assay the test system is PfAP2-I AP2 domain 3 (GST-tagged). The assay can be described thus: gcPBM binding intensity (ln(normalized median fluorescence intensity)); higher = stronger DNA binding. The essentials: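 Each value is the highest Masliner-normalised natural-log median intensity across replicate spots of either orientation of a probe. The probes were primer-extended double-stranded 36-bp intergenic genomic sequences on an Agilent 4 × 180k array, alongside negative controls, exposed for 1 h to GST-tagged P. falciparum DNA-binding domains expressed in E. coli. Bound protein was picked up with Alexa488 anti-GST antibody and scanned at 488 nm.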
“TAAAACTTAATATAAACACACAAAAATTAATAAATA [CACACA_site4370]”: the “gcPBM binding intensity (ln)” value stood at 7.62 ± 0.44.

Turning to “ATTATTTGTTTAATGAGTACGAAGACAAATTTTACC [XGTACX_site5223]”, the “gcPBM binding intensity (ln)” value turned out to be 8.12 ± 0.49.

Regarding “AAAAATATAATATAATGTACACAAAAAAAAAAAATC [XGTACX_site1427]”, the “gcPBM binding intensity (ln)” value was 7.93 ± 0.52.

As for “TAAGTATATATATTTACACACATTTGTTTTTTTTTA [CACACA_site3784]”, the “gcPBM binding intensity (ln)” value is 7.57 ± 0.6.

As to “TTTATTTTCATATGAACACACATATAAATATTATAA [CACACA_site7172]”, the “gcPBM binding intensity (ln)” value turned out to be 7.87 ± 0.41.

Turning to “ACGTGTATTTATTTAGTGCACTTTATATTTTTTCTT [GTGCAC_site9426]”, the “gcPBM binding intensity (ln)” value is 11.5 ± 0.28.

For “AATAAAAATTTACTTTGTACACATATTAAATTCAAT [XGTACX_site1957]”, the “gcPBM binding intensity (ln)” value came to 7.83 ± 0.15.

For the sequence “AGAAGAAAAGAAATATGTACATAAACGTCTGAACTA [XGTACX_site1699]”, the “gcPBM binding intensity (ln)” value worked out at 7.8 ± 0.71.

On to “ATTTATAATGATTTTTTTAGTAATCTTGTTATTTTT [XGTACX_negctrl_site373]”, for which the “gcPBM binding intensity (ln)” value is 7.38 ± 0.54.

As to “ATATTATGTGATTGTGCACACTGGAGATTTTTTTTA [CACACA_site1453]”, the “gcPBM binding intensity (ln)” value stood at 10.9 ± 0.17.

On to “TATCTTTTTACAATAGTGCATATGTTATCATTAATA [GTGCAC_site9489]”, for which the “gcPBM binding intensity (ln)” value was found to be 9.54 ± 0.18.

With “TAAAATAATTTATGCATACACACATATATATATATA [CACACA_site4021]”, the “gcPBM binding intensity (ln)” value is 9.49 ± 0.26.

As to “TTTATTTTATTCACTATCATAAGCAAAACTTAAACA [GTGCAC_negctrl_site287]”, the “gcPBM binding intensity (ln)” value came to 7.6 ± 0.4.

Take “ATATATATATAATTTGTACACACAAATATGCATATA [CACACA_site9136]”: the “gcPBM binding intensity (ln)” value came out at 9.18 ± 0.24.

For the sequence “AGATATTATAATTAATGTACAAAAAGAAAAAATAGA [XGTACX_site8964]”, the “gcPBM binding intensity (ln)” value is 7.86 ± 0.64.

As for “AAATAAAAATTAAAAAAATAGAAACGAATTGAATGC [TGCATGCA_negctrl_site365]”, the “gcPBM binding intensity (ln)” value was 7.83 ± 0.64.

For “ATTATTTTATAATTCACACATAAATAAAAAAAAAAT [CACACA_site5290]”, the “gcPBM binding intensity (ln)” value was determined as 7.76 ± 0.32.

As for “AATCATAAACATTATGCACACAAAAATAAAAAAAAA [CACACA_site8289]”, the “gcPBM binding intensity (ln)” value is 9.81 ± 0.11.

For “AATAATAAAAATATTGTGCACTTGTATATTTATTAT [GTGCAC_site9963]”, the “gcPBM binding intensity (ln)” value was determined as 11 ± 0.11.

For the sequence “GTTTATCACAGCCACGCACACATAATATCTGTATAT [CACACA_site5929]”, the “gcPBM binding intensity (ln)” value is 8.18 ± 0.59.

On to “TTGTTAATAAAAATATTGGAAAGTTTATAAAATTTT [CACACA_negctrl_site1487]”, for which the “gcPBM binding intensity (ln)” value is 7.53 ± 0.52.

Turning to “AGTAATAGTTTGTGCACACTCAAGTATATCATAGAT [CACACA_site6082]”, the “gcPBM binding intensity (ln)” value came out at 11 ± 0.23.

In the case of “TACTGCCTTCCATACCCACACACTTCCCATATATTT [CACACA_site2705]”, the “gcPBM binding intensity (ln)” value is 8.44 ± 0.69.

On to “ATAAAACGTACAATGGTGCATATAAATAATATATAT [GTGCAC_site9960]”, for which the “gcPBM binding intensity (ln)” value was found to be 11 ± 0.52.

As to “TATAATTTAAAATACACACACATATATATAATATAT [CACACA_site2000]”, the “gcPBM binding intensity (ln)” value was found to be 7.71 ± 0.47.

“TATACTTTATATATTTTGTATATATATTTTTTTTAT [TGCATGCA_negctrl_site530]”: the “gcPBM binding intensity (ln)” value was determined as 7.5 ± 0.28.

For the sequence “ATCTATGATATATACACACACATGTATAAATAAATA [CACACA_site7012]”, the “gcPBM binding intensity (ln)” value was 7.75 ± 0.47.

Turning to “TTTTTTTTTTCTTTTTGTACATATTCATAACAAGTA [XGTACX_site2784]”, the “gcPBM binding intensity (ln)” value was found to be 8.12 ± 0.5.

Regarding “TATGTAATAAAATATACACACAATATACTTATATAT [CACACA_site3682]”, the “gcPBM binding intensity (ln)” value was determined as 7.53 ± 0.55.

Regarding GTGGTTATATATTAAGTGCATATTATAATTTTAAAC, the “gcPBM binding intensity (ln)” value was found to be 9.56 ± 0.14.

Turning to “TATTGGATCACACAAAAATGTATAAATAAATAGAAA [TGCATGCA_negctrl_site490]”, the “gcPBM binding intensity (ln)” value stood at 7.7 ± 0.61.

Consider “AATATAAAATAATGCACACATAAACAAAAAATCAAA [CACACA_site1371]”, for which the “gcPBM binding intensity (ln)” value stood at 10.9 ± 0.88.

Turning to TATATATAAATATATGTGCACTTTTTATATTTATAT, the “gcPBM binding intensity (ln)” value is 11 ± 0.13.

As to TATTAATTTAAATGGGTGCAAAACCTATATAAATAT, the “gcPBM binding intensity (ln)” value is 10.6 ± 0.55.

With “ATAGAACTATATTGCACACATAATATATATATATAT [CACACA_site3189]”, the “gcPBM binding intensity (ln)” value is 10.5 ± 0.52.

With “AAAGCACCCATGCACACACACAAAGGAAAAGAAAAA [CACACA_site6249]”, the “gcPBM binding intensity (ln)” value came to 8.32 ± 0.38.

As for “ATTTAATTTTCATGATGTACTATAGTTTAATGCACA [XGTACX_site1624]”, the “gcPBM binding intensity (ln)” value was found to be 11.6 ± 1.1.

Regarding “TTTTTTAAAATATAAAATATGTACAAATATGTTGAA [GTGCAC_negctrl_site379]”, the “gcPBM binding intensity (ln)” value was found to be 7.97 ± 0.3.

Regarding “TAAATAGTTATAAAAGTGCAAAAAAAAAAAAAAAAA [GTGCAC_site9550]”, the “gcPBM binding intensity (ln)” value is 10.1 ± 0.53.

For “TTTTATGCATGTGAAGTGCAAAATAAAAAATAAAAT [GTGCAC_site9612]”, the “gcPBM binding intensity (ln)” value was 10.8 ± 0.4.

On to “TTTTTAAAATATTTAACACACAATTATAATGCATAA [CACACA_site3932]”, for which the “gcPBM binding intensity (ln)” value was 8.885 ± 0.035.

Regarding “TCAACACACGTGGAATGTACTTTAGTATAAGAATTC [XGTACX_site7842]”, the “gcPBM binding intensity (ln)” value worked out at 7.74 ± 0.64.

For the sequence “TGTAAATAATATAATAGTACGCATATTTTTATTGAA [XGTACX_site284]”, the “gcPBM binding intensity (ln)” value was found to be 7.87 ± 0.17.

In the case of “GTAATTTTTTTCTATACACACATATATATAATATAT [CACACA_site2655]”, the “gcPBM binding intensity (ln)” value worked out at 8.12 ± 0.58.

On to “TTAAAAGTTATGGATACACACATATAAATATAGATT [CACACA_site7175]”, for which the “gcPBM binding intensity (ln)” value is 7.57 ± 0.42.

Turning to “GGAGAATAGTGGAAAACACACACGTTTGAGATATGG [CACACA_site1168]”, the “gcPBM binding intensity (ln)” value was 7.92 ± 0.91.
